# Assay results taken from PMC13423814.
# Molecular target: HNRNPC (UniProt P07910)
# Conditions: DSSO, in cells
substance,measurement,value
"HNRNPR, O43390",cross-linked residues,K374 - K8
